# Results from PubChem BioAssay AID588590 (National Center for Advancing Translational Sciences (NCATS), 2011).
# Values joined by “and” are separate entries in the source; they are usually repeats but may differ in a detail not shown here. Identical values can stand only once. Screen size: about 390,000 compounds; about 4,000 (1%) were called active. Roughly 7% stayed inconclusive and do not appear here. The call rests on the fitted dose curve; in most records, active means well fitted inhibition curve with a large enough effect; inconclusive means small, poorly fitted or top-dose-only effect, or another doubt; inactive means no such curve, though single readings can be large or run the other way. For the sample, actives were picked, then their nearest neighbours and some compounds at random.
# Target: DNA polymerase iota (Homo sapiens) (UniProt Q9UNA4)
# Experiment: qHTS for Inhibitors of Polymerase Iota
# Conditions: Pol iota fluorescent replication assay, 10 min; series mostly up to 115 µM; activity, negative = inhibition: at the top concentration
# Summary of the method: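 Fluorescent replication assay read twice, at 0 min and 10 min after adding 50 nM (final) substrate. Enzyme (10 nM) and compounds were first incubated 15 min at room temperature; enzyme-free buffer wells were negative controls.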
# Potency means the concentration at half of the fitted maximal effect.
# Sequence of DNA polymerase iota (Homo sapiens) (Q9UNA4 whole entry, looked up): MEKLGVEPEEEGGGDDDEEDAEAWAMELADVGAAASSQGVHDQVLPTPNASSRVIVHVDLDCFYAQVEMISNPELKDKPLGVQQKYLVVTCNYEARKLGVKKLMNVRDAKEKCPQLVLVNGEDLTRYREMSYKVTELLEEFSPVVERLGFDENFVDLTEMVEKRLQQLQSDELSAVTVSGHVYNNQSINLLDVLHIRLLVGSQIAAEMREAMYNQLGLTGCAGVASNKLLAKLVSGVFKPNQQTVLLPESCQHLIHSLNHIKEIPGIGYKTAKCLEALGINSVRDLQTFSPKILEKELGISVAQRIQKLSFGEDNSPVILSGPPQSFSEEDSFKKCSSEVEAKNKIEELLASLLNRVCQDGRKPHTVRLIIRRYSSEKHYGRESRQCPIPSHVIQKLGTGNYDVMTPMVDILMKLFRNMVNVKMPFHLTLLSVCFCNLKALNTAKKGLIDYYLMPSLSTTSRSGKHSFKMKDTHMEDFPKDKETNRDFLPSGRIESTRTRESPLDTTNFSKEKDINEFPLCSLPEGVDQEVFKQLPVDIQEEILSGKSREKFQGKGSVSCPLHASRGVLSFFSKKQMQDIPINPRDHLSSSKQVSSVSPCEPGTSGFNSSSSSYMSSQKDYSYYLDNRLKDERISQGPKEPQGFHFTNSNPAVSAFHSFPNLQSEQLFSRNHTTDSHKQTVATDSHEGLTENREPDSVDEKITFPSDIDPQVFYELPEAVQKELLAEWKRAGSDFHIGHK
Structure (SMILES),"activity, negative = inhibition",Potency
O=C(COC(=O)/C=C/c1cccc(Cl)c1)NCCc1ccccc1,17.7% (inactive),–
COc1ccc(NC(=O)CSc2nc3ccccc3n2CC(=O)N2CCCCC2C)cc1 (configuration not stated),-7.07% (inactive),–
Cn1c(CC(=O)NNC(=O)c2ccccc2F)nc2ccccc21,–,70.8 µM (active)
CCc1nc2cccnc2n1-c1ccc(CC(=O)Nc2c(C)cccc2C)cc1,7.57% (inactive),–
O=C(OCc1cc(=O)n2nc(C3CC3)sc2n1)c1ccccc1Cl,0.645% (inactive),–
COc1ccc(-n2nc(C(=O)NCCc3ccc(Cl)cc3)c3c4ccccc4n(C)c3c2=O)cc1Cl,21% (inactive),–
Cc1ccc(NC(=O)CN2C(=O)C(c3ccc(F)cc3)=NC23CCCCCC3)c(C)c1,–,44.7 µM (active)
COc1ccccc1Nc1cc(C(=O)NCCCN(C)C2CCCCC2)c2ccccc2n1,9.81% (inactive),–
C[N+](C)(CCCCCC[N+](C)(C)CCCN1C(=O)c2cccc3cccc(c23)C1=O)CCCN1C(=O)c2cccc3cccc(c23)C1=O,–,2.24 µM (active) and 20 µM (active)
CC1=NN(c2ccc(Cl)c(C(=O)O)c2)C(=O)/C1=C/c1ccc(-c2ccccc2[N+](=O)[O-])o1,–,1.41 µM (active)
O=C(Cn1cc(SCc2ccccc2)c2ccccc21)N1CCCCC1,17.4% (inactive),–
CC(CCCc1ccccc1)NC(=O)c1nn(-c2ccc(Cl)cc2)nc1CO (configuration not stated),0.647% (inactive),–
CC(=O)Nc1ccc(NC(=O)C2CCCN(S(=O)(=O)c3ccc4c(c3)CCCC(=O)N4)C2)cc1 (configuration not stated),2.46% (inactive),–
CC(C)(C(=O)NO)c1ccccc1,22.6% (inactive),–
O=S(=O)(Nc1cccc2cccnc12)c1cccc2cccnc12,55.6% (inactive),–
COc1cc(C(CC(=O)NCCC(C)C)N2Cc3ccccc3C2=O)cc(OC)c1OC (configuration not stated),5.25% (inactive),–
Cc1ccc(-c2nnc(Nc3ccc(OCC(N)=O)cc3)c3ccccc23)cc1S(=O)(=O)NCC1CCCO1 (configuration not stated),-5.22% (inactive),–
NC(=O)Nc1ccc(/C=C/c2ccnc3ccccc23)cc1,24.2% (inactive),–
Cc1cccc(N(C(=O)c2sc(C)nc2C)C(C(=O)NCC2CCCO2)c2ccccc2)c1 (configuration not stated),159% (inactive),–
Cc1cccc(NC(=O)CSc2nc3c(oc4ccccc43)c(=O)n2-c2ccc(F)cc2)c1,33.5% (inactive),–
Cc1ccc(NC(=O)c2cc(S(=O)(=O)NCCC3=CCCCC3)ccc2F)cc1C,-3.59% (inactive),–
O=C(COC(=O)c1cccnc1Cl)NC(=O)NC1CCCCC1,-3.55% (inactive),–
COc1cccc(Cn2c(SCc3ccc(C(=O)N4CCCCC4)cc3)nc3ccncc32)c1,3.02% (inactive),–

Structure (SMILES),"activity, negative = inhibition",Potency
CC1(C)Cc2ccccc2-c2c[nH]c(=O)n21,35.5% (inactive),–
SCc1nc2ccc(Cl)cc2[nH]1,37.3% (inactive),–
COC(=O)c1cc(NC(=O)c2sc3ccccc3c2Cl)cc(C(=O)OC)c1,8.39% (inactive),–
Cc1cccc(N(C(=O)Cc2cccs2)C(C(=O)NCc2ccco2)c2ccncc2)c1 (configuration not stated),3.72% (inactive),–
CCOC(=O)CNC(=O)c1cc2c(=O)n3cccc(C)c3nc2s1,5.79% (inactive),–
CC(C)c1ccc(NC(=O)Cn2nnc(C(=O)NCCc3ccccc3)c2N)cc1,–,79.4 µM (active)
CCOc1ccc(S(=O)(=O)Nc2ccc3oc4c(c3c2)CC(C)CC4)cc1 (configuration not stated),8.03% (inactive),–
COc1cccc(CNC(=O)c2nnn(CC(=O)Nc3cc(Cl)ccc3C)c2N)c1,–,50.1 µM (active)
Cc1ccc(C(=O)OCC(=O)N2CC(C)CC(C)C2)cc1S(=O)(=O)N1CCCCC1 (configuration not stated),50.2% (inactive),–
O=C(N/N=C/c1ccco1)c1ccc(NC(=O)C2CC2)cc1,-9.3% (inactive),–
CC1(C)C=Cc2c(ccc(C(=O)/C=C/c3ccccc3)c2O)O1,-5.38% (inactive),–
Cc1cccc(C(C)C)c1NC(=O)C(NS(=O)(=O)c1cccc2nsnc12)c1ccccc1 (configuration not stated),14.3% (inactive),–
CN(C)c1ccc(/C=N\Nc2ccc([N+](=O)[O-])cc2[N+](=O)[O-])cc1Cl,-14% (inactive),–
C=CC1=C(C(=O)O)N2C(=O)[C@@H](NC(=O)/C(=N\OCC(=O)O)c3csc(N)n3)[C@H]2SC1,–,50.1 µM (active)
O=C(NCC(=O)N1CCN(c2ccccc2O)CC1)c1ccc2ccccc2c1,–,89.1 µM (active)
CN(C)c1ccc(/C=C/c2c3ccccc3nc3ccccc23)cc1,-2.85% (inactive),–
CC1C(=O)Nc2ccc(S(=O)(=O)N3CCN(c4ccccc4F)CC3)cc2NC1=O (configuration not stated),32% (inactive),–
Cc1ccc(S(=O)(=O)N(C)C)cc1NC(=O)C1Cc2ccccc2CN1C(=O)c1ccco1 (configuration not stated),–,22.4 µM (active)
CCOc1ccc(NC(=O)c2cc3c(=O)n(Cc4cccs4)ccc3nc2C)cc1,-26.1% (inactive),–
COc1ccc(-c2cc(-c3ccccc3)nc3c2COc2ccc(Cl)cc2-3)cc1,16.9% (inactive),–
COC(=O)c1cnc(N2CCN(c3ccccc3OC)CC2)c2ccccc12,-17.2% (inactive),–
Cc1c(Cl)cccc1NC(=O)N1CCN(C(=O)c2nsc3ccccc23)CC1,-1.97% (inactive),–
CC(=O)c1ccc(S(=O)(=O)N2CCN(c3nc4c(C)c(C)ccc4cc3C#N)CC2)cc1,-12.5% (inactive),–

Structure (SMILES),"activity, negative = inhibition",Potency
CCOc1c(Br)cc(/C=C2\C(=O)N(CCC#N)N=C2C)cc1OC,–,0.794 µM (active)
Cc1nn2c(=O)cc(COC(=O)c3ccccc3NC(=O)COc3ccccc3C)nc2s1,-2.78% (inactive),–
CCCN1CCC(=O)N(C(CSc2ccc(OC)cc2)Cc2ccccc2)CC1 (configuration not stated),14.6% (inactive),–
O=C(O)C1CCN(C(=O)OCc2ccccc2)CC1,6.85% (inactive),–
CC1CCCN(S(=O)(=O)c2ccc3[nH]c(=O)cc(C(=O)NCCc4ccc(Cl)cc4)c3c2)C1 (configuration not stated),4.12% (inactive),–
CN(C)c1ccc(/C=C/c2sc3ccccc3[n+]2CCCCBr)cc1,41.8% (inactive),–
C=C1c2c(Cl)ccc(O)c2C(O)=C2C(=O)[C@]3(O)C(O)=C(C(N)=O)C(=O)[C@@H](N(C)C)[C@@H]3[C@@H](O)C12 (some centres not stated),–,2.51 µM (active)
CCCS(=O)(=O)C(=C1Nc2ccccc2N1)S(=O)(=O)CCC,2.05% (inactive),–
Cc1ccc(CN2C(=O)SC(Nc3ccccc3)C2=O)cc1 (configuration not stated),-9.14% (inactive),–
C/C(=N\Nc1ccccc1)c1cccs1,14.5% (inactive),–
Fc1ccc(-c2ccc(-c3nn4c(-c5ccco5)nnc4s3)o2)cc1,-5.94% (inactive),–
O=C(NNc1c2ccccc2nc2ccccc12)c1cc2ccccc2cc1O,–,39.8 µM (active)
O=C(NCCc1ccc(Cl)cc1)c1ccc2c(c1)N(Cc1ccc(F)cc1)C(=O)CS2,-20.5% (inactive),–
COc1ccc(NC(=O)c2sc(N3CCOCC3)nc2-c2ccccc2)c(OC)c1,-0.489% (inactive),–
CC(=O)c1ccc(S(=O)(=O)Nc2ccc(-c3ccc4nncn4n3)cc2)cc1,–,50.1 µM (active)
O=C(O)c1ccc2c(=O)n3c(nc2c1)/C(=C/c1ccc(Cl)c([N+](=O)[O-])c1)CC3,123% (inactive),–
CCOc1n[nH]c(-c2ccccc2)n1,23% (inactive),–
Cc1ccc2c(=O)c(C(=O)c3cccc(Cl)c3)cn(CC(=O)NCc3ccccc3)c2n1,-2.34% (inactive),–
COc1cc2c(cc1OC)C(COc1ccc(F)cc1)N(C(=O)c1ccccc1F)CC2 (configuration not stated),3.48% (inactive),–
Cc1ccccc1C(=O)NCc1nc(-c2ccc(Cl)cc2)no1,2.79% (inactive),–
COc1ccc(Cn2c(O)c(/C=C3/C=CC=N3)c(=O)[nH]c2=O)cc1,-9.71% (inactive),–
CCCOc1ccc(Cn2c(O)cc(=O)[nH]c2=O)cc1,–,22.4 µM (active)
CN(Cc1ccccc1)C(=O)c1cc2c(=O)n(C)c3ccccc3c2s1,-0.232% (inactive),–

Structure (SMILES),"activity, negative = inhibition",Potency
Cc1nn2c(=O)cc(COC(=O)CNC(=O)c3ccc(F)cc3)nc2s1,-5.5% (inactive),–
COc1ccc(CCn2c3c(c(=O)[nH]c2=S)CN(C(C)C)CN3)cc1OC,32.6% (inactive),–
C/C=C(\C)C(=O)N1CC2(CC(c3cccc(NC(=O)CCCCC)c3)=NO2)C[C@@H]1C(N)=O (some centres not stated),-29.5% (inactive),–
O=C(COC(=O)c1ccccc1OCCOc1ccccc1)Nc1cccc(Br)c1,-0.106% (inactive),–
COc1ccc(NC(=O)CSc2nc(NS(=O)(=O)c3ccc(C)cc3)cc(=O)[nH]2)cc1,8.29% (inactive),–
COc1cc2[nH]c(C)c(CCN3CCN(c4ccccc4)CC3)c2cc1OC,14.1% (inactive),–
COc1ccc(C)cc1NC(=O)COCc1cc(-c2cccs2)on1,-5.82% (inactive),–
Cc1csc(SCC(=O)Nc2sccc2C#N)n1,–,22.4 µM (active)
Cc1ccc(-c2nc(=N)sn2Cc2ccccc2)cc1,8.29% (inactive),–
O=C(NC1CC(=O)N(c2ccc(Cl)cc2)C1)C1CCCC1 (configuration not stated),5.35% (inactive),–
O=S(=O)(c1ccc2nc(N3CCN(c4cccc(Cl)c4)CC3)ccc2c1)N1CCCCC1,-5.47% (inactive),–
CC(=O)c1ccc(S(=O)(=O)N2CCN(C(=O)/C=C/c3ccc4ccccc4n3)CC2)cc1,–,44.7 µM (active)
CC(C)(C)c1ccc(C(=O)C[N+]2(C)CCCc3ccccc32)cc1 (configuration not stated),–,79.4 µM (active)
Cc1ccc(C(=O)OCC(=O)NCc2cc(C)c(O)c(C)c2)cc1S(=O)(=O)N1CCCCC1,–,79.4 µM (active)
CCCSc1ncccc1C(=O)O,8.93% (inactive),–
CCOC(=O)c1c(C)[nH]c(C)c1S(=O)(=O)N1CCC(C(=O)Nc2ccc(C)c(Cl)c2)CC1,10.4% (inactive),–
COc1ccc(N2CCN(Cc3nc4c(c(=O)[nH]c(=O)n4C)n3Cc3ccc(Cl)cc3)CC2)cc1,25.9% (inactive),–
CCOC(=O)C/C(C)=N\Nc1ccc([N+](=O)[O-])cc1[N+](=O)[O-],-3.02% (inactive),–
COc1ccccc1-c1noc(CSc2nnc(-c3ccccc3)n2-c2ccc(C)c(C)c2)n1,13.3% (inactive),–
CCOC(=O)c1scc(-c2ccccc2)c1S(=O)(=O)Nc1ccccc1F,-22.6% (inactive),–
CN(C)C(CNC(=O)CCCOc1ccccc1)c1ccco1 (configuration not stated),33% (inactive),–
CC1CCC(N2CC(=O)N(CCC3=CCCCC3)C(c3ccc(F)cc3)C2=O)CC1 (configuration not stated),-7.19% (inactive),–
COc1cccc(CNC(=O)c2n[nH]c3ccccc23)c1,58.2% (inactive),–
